Molecules are shown by their SMILES. Activity calls are given as the source filed them.

This passage reports composite z-score, z-score and composite Z-score results from PubChem BioAssay.

Test [1] has as its system Human papillomavirus type 1a protein E7 (residues 44-93). In words: small molecules binding HPV E7 44-93 – biochemical, small-molecule microarray, residues 44-93, 635 nm fluorescence, primary screen (AID 1108).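 Note: E7 fragment applied at 1 µg/mL in TBST for 1 h at 4 C; score combines spot fluorescence with its signal to noise ratio.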 The conditions noted are these: fluorescence 635 nm, higher = more signal.
Test [2] in a line: hepatitis C replication reporter changes, two-sided – Huh7 cells, luciferase reporter, HCV replication inhibitor project, primary screen (AID 1109).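 Note: huh7 hepatoma cells harbouring a luciferase neomycin HCV replicon reporter; luciferase luminescence as measure of HCV replicon replication; test concentration not given here.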 The following applies: Huh7 HCV replicon luciferase reporter, 48 h; higher = more signal. (In a reporter assay the amount or activity of a reporter protein is the signal.)
Test [3] has as its target Left-right determination factor 2 (Homo sapiens) (UniProt O00292). In words: small molecules binding LEFTY2 protein – biochemical, small-molecule microarray, 635 nm fluorescence scan, primary screen (AID 1110). The conditions noted are these: higher = more signal.
Test [4] has as its target Calmodulin-1 (Homo sapiens) (UniProt P0DP23). In words: small molecules binding calmodulin-1 with EGTA – biochemical, small-molecule microarray, Cy5-labelled CALM1, profiling panel (AID 1111).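 Note: labelled calmodulin applied in Tris saline Tween buffer holding calcium plus EGTA and DTT.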 The conditions noted are these: Cy5-CALM1 binding fluorescence, higher = more signal.
The target is the same in test [5]. In words: small molecules binding Ca-loaded calmodulin-1 – biochemical, small-molecule microarray, Cy5-labelled CALM1, plus calcium, artefact control for SMM control-protein annotation, profiling panel (AID 1112).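 Note: score merges spot fluorescence with signal to noise from triplicate slides.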 The following applies: Cy5-CALM1 binding fluorescence, higher = more signal.
Test [6] can be described thus: probe aWnt5a binding to arrayed compounds – biochemical, biotinylated probe, 635/667 nm fluorescence, primary screen (AID 1113).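 Note: score merges 667 nm fluorescence intensity with signal-to-noise per printed feature.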 The following applies: small-molecule microarray, higher = more signal.
Test [7] is described as follows: probe aShh binding to arrayed compounds – biochemical, biotinylated probe, 635/667 nm fluorescence, primary screen (AID 1114).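 Note: probe is biotin-labelled aShh protein from a stem cell growth factor screen; measures binding of labelled protein to compounds printed on the slide; score merges feature fluorescence at 667 nm with signal-to-noise.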 The following applies: small-molecule microarray, higher = more signal.
Test [8] can be described thus: probe aNog binding to arrayed compounds – biochemical, biotinylated probe, 635/667 nm fluorescence, primary screen (AID 1115).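 Note: probe is biotinylated aNog protein used at 0.15 µg/mL for 1 h at 4 C; z-score combines 667 nm fluorescence of each spot with its signal to noise.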 The conditions noted are these: small-molecule microarray, higher = more signal.
Test [9] has as its target Torsin-1A-interacting protein 1 (Homo sapiens) (UniProt Q5JTV8). The experiment in a line: compound microarray binding of lysate hLAP1 – cell lysate, small-molecule microarray, COS7 lysate, 635/667 nm fluorescence, primary screen (AID 1116). The conditions noted are these: 635 nm fluorescence, higher = more signal.
Test [10] concerns the target Alpha-bungarotoxin (Bungarus multicinctus) (UniProt P60615). In words: compounds binding labelled alpha-BTX control protein – biochemical, small-molecule microarray, Alexa647 label, 635/667 nm fluorescence, artefact control for SMM control protein annotation, profiling panel (AID 1117). The following applies: alpha-BTX-A647 binding fluorescence, higher = more signal.
Test [11] addresses Albumin (Bos taurus) (UniProt P02769). In words: compounds binding labelled BSA control protein – biochemical, small-molecule microarray, Alexa647 label, 635/667 nm fluorescence, artefact control for SMM control protein annotation, profiling panel (AID 1118).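 Note: score merges 667 nm emission intensity and signal-to-noise per printed compound spot.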 The following applies: BSA-A647 binding, fluorescence 635 nm, higher = more signal.
A short description of test [12]: probe aXIP binding to arrayed compounds – biochemical, NeuroSMM set, 635/667 nm fluorescence, primary screen (AID 1119).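 Note: probe is the protein aXip251-270 applied at 1 µg/mL to compound-printed slides; binding of probe to printed compounds measured as 667 nm fluorescence plus signal to noise.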 The following applies: small-molecule microarray, higher = more signal, called active from +8 up or from −8 down.
Test [13] in a line: probe aNOTCH3 binding on compound microarray – biochemical, small-molecule microarray, 635/667 nm fluorescence, primary screen (AID 1120).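 Note: probe is a biotin-tagged antibody raised against NOTCH3 rather than NOTCH3 protein; score merges spot fluorescence near 667 nm with spot signal to noise.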 The following applies: higher = more signal.
Test [14] can be described thus: probe aNOTCH2 binding on compound microarray – biochemical, small-molecule microarray, 635/667 nm fluorescence, primary screen (AID 1121).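 Note: score merges feature fluorescence read at 667 nm with its signal to noise.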 The following applies: higher = more signal.
Test [15] deals with Carbonic anhydrase 2 (Homo sapiens) (UniProt P00918). The experiment in a line: compounds binding carbonic anhydrase 2 – biochemical, small-molecule microarray, Alexa647-labelled CAII, profiling panel (AID 1122). The following applies: CAII-A647 binding fluorescence, higher = more signal.
Test [16] is described as follows: COS7 lysate on small-molecule microarray, probe aHis, 635 nm (AID 1123).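 Note: z-score combines 667nm fluorescence intensity with signal-to-noise per printed compound spot.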 The conditions noted are these: COS7 cell lysate, fluorescence, higher = more signal.
Test [17] in a line: probe aLAP1 signal on lysate-treated microarray – cell lysate, small-molecule microarray, COS7 lysate, primary screen (AID 1124).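 Note: lysate comes from COS7 cells expressing LAP1 and is applied at 0.3 µg/mL; score merges spot fluorescence near 667 nm with signal-to-noise over triplicate slides.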 The conditions noted are these: probe aLAP1, fluorescence, higher = more signal.
The subject of test [18] is Sam68 (KHDRBS1). The experiment in a line: compounds binding KHDRBS1 protein – biochemical, small-molecule microarray, 635 nm fluorescence, primary screen (AID 1125).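 Note: score merges 667 nm channel intensity with signal to noise over triplicate slides.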 The conditions noted are these: higher = more signal.
The test system of test [19] is Chordin-like protein 2 (CHRDL2). The experiment in a line: compounds binding chordin-like 2 – biochemical, small-molecule microarray, 635 nm fluorescence, primary screen (AID 1126).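 Note: printed compound slides probed with Chrdl2 protein at 4 µg/mL for 1 h at 4 C; score merges 667 nm emission intensity with signal to noise over three replicate slides.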 The conditions noted are these: fluorescence 635 nm, higher = more signal.
For test [20], the target named is Concanavalin-A (Canavalia ensiformis) (UniProt P02866). The experiment in a line: compounds binding concanavalin A lectin – biochemical, small-molecule microarray, Alexa647 label, 635 nm, artefact control for SMM control protein annotation, primary screen (AID 1127).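 Note: z combines 667 nm emission intensity with signal-to-noise across three replicate slides.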 The following applies: ConA-A647 binding fluorescence, higher = more signal.
Concanavalin-A (Canavalia ensiformis), sequence (P02866 whole entry, looked up): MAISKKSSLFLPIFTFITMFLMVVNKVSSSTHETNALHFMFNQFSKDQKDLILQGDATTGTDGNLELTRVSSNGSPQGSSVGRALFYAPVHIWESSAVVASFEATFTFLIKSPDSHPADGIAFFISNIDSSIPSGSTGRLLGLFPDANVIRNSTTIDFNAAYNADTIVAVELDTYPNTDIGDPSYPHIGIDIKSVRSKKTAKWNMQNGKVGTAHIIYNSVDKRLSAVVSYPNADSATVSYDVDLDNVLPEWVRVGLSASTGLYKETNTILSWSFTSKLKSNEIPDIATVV

Alpha-bungarotoxin (Bungarus multicinctus), sequence (P60615 whole entry, looked up): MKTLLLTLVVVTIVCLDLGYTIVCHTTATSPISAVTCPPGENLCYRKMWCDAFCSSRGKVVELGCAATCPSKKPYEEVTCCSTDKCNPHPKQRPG
Albumin (Bos taurus), sequence (P02769 whole entry, looked up): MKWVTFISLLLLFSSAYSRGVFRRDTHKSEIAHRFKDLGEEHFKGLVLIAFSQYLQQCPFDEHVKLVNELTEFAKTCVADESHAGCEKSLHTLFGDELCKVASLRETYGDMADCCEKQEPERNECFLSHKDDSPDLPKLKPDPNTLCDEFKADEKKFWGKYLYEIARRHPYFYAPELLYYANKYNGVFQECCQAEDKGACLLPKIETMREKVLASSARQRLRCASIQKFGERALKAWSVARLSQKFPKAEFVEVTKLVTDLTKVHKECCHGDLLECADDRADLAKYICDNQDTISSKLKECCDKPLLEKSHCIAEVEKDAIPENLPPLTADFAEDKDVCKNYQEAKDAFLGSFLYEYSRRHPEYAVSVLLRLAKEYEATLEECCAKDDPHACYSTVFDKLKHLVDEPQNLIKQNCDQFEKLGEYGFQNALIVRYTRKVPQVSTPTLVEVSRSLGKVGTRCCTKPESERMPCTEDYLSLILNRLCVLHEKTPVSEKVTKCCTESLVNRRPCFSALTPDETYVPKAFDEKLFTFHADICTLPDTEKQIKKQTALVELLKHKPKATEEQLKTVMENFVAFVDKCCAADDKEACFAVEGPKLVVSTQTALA
Torsin-1A-interacting protein 1 (Homo sapiens), sequence (Q5JTV8 whole entry, looked up): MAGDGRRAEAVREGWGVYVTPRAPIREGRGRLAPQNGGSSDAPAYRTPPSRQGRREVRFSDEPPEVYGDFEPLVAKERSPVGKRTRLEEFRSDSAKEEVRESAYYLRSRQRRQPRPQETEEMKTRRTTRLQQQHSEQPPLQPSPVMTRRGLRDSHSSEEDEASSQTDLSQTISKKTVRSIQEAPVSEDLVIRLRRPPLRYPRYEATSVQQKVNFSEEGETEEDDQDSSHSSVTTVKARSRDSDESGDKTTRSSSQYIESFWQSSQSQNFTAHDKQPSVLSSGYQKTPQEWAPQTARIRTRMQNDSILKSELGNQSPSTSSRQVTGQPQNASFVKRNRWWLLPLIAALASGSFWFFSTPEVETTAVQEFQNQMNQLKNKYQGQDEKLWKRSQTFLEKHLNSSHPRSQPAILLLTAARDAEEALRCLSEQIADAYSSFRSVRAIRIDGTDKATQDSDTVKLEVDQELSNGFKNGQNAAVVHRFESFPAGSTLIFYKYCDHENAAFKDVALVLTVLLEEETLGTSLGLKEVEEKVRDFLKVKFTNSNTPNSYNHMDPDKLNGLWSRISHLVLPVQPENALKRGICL
Left-right determination factor 2 (Homo sapiens), sequence (O00292 whole entry, looked up): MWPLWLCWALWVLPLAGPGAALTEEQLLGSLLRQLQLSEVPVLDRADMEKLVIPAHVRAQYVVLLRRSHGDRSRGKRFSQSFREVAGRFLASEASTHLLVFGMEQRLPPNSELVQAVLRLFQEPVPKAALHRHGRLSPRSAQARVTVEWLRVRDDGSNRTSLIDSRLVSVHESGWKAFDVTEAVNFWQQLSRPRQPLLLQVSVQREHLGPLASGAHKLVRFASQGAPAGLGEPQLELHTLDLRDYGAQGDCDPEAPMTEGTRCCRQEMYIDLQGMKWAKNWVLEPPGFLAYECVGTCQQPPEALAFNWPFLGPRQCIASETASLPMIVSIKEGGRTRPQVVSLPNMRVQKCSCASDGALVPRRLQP

In the case of `CN1C(=O)C2C=CC(C(O)Cc3ccccc3)N(N(c3ccccc3)c3ccccc3)C2C1=O` (stereo not given), the composite z-score in test [1] was 0.501; in [3], -0.268; in [4], -0.0282; in [5], 0.372; in test [6], 0.0438; in test [7], 0.0469. The composite z-score in [8] is 1.14; in test [9], 0.368; in test [10], 0.678; in test [11], 0.829; in test [13], 0.116; in [14] it was -0.0086. The composite z-score was 0.613 in [15]; 1.02 in [16]; 0.521 in test [17]; 0.805 in test [18]; -0.897 in test [19]; 0.325 in test [20]. In test [2], this molecule had a z-score of -0.251. Besides, the composite Z-score in test [12] is 0.895 (inactive).

With `COC(=O)[C@@]1(Cc2ccccc2)[C@H]2c3cc(C(=O)N4CCCC4)[nH]c3C[C@H]2CN1C(=O)c1ccccc1`, the composite z-score in test [1] is -1.89; in [3] it was -0.632; in test [4] it was 0.677; in test [5], 0.705; in test [6] it was 0.0913; in test [7], -0.243. The composite z-score in test [8] was 1.1; in test [9], 1.96; in test [10], -0.243; in test [11], 0.5; in test [13], 0.0203; in test [14], 0.111. Also, the composite z-score was 0.722 in test [15]; 3.51 in [16]; 0.341 in test [17]; -1.81 in test [18]; -0.782 in test [19]; -1.15 in [20]. Besides, in [2], the z-score is -0.151. Moreover, the composite Z-score in [12] was -0.37 (inactive).

`C[C@]1(C(=O)O)c2ccccc2C(=O)N(Cc2ccccc2)[C@H]1c1ccc(CO)cc1`: the composite z-score was -0.633 in test [1]; -2.19 in test [3]; 0.139 in [4]; 1.2 in test [5]; -0.204 in [6]; -0.291 in [7]. Besides, the composite z-score was 0.562 in [8]; -0.0514 in test [9]; -1.04 in test [10]; -0.408 in test [11]; -0.236 in test [13]; -0.0859 in test [14]. Moreover, the composite z-score was 0.756 in [15]; 0.096 in [16]; -0.581 in [17]; -1.45 in test [18]; -1.48 in [19]; -1.34 in [20]. In [2], the z-score is -0.413. The composite Z-score in test [12] is 0.174 (inactive).

With `CC(C)C(=C=CC[C@@H](O)c1ccccc1OCCO)C[C@@H](O)COCc1ccccc1`, the composite z-score in [1] was 0.247; in test [3], 0.639; in [4] it was 0.277; in test [5] it was 0.652; in test [6], -0.128; in test [7], -0.0769. The composite z-score was 0.583 in test [8]; 0.573 in test [9]; -0.345 in test [10]; -0.111 in test [11]; -0.132 in test [13]; 0.0363 in test [14]. For the same molecule, the composite z-score worked out at 0.813 in [15]; 1.37 in test [16]; 0.641 in test [17]; 0.773 in [18]; 0.0362 in [19]; 0.639 in test [20]. In test [2], the z-score was -1.21. Further, the composite Z-score in [12] was 0.477 (inactive).

Turning to `CC(CO)N1C(=O)[C@@H]2C3C(=O)OCCC/C=C\[C@H]3OC23C=CCN(Cn2nnc4ccccc42)C(=O)[C@@H]13` (stereo not given in full), the composite z-score is -1.01 in test [1]; -0.214 in [3]; -0.45 in [4]; -0.205 in test [5]; -0.152 in test [6]; -0.0553 in test [7]. In addition, the composite z-score in [8] was -0.196; in [9], -0.718; in test [10], -0.559; in [11], 0.717; in [13] it was -0.192; in test [14], -0.14. For the same molecule, the composite z-score in test [15] is 0.869; in [16], -0.202; in test [17], -0.237; in test [18], -1.07; in [19], 0.034; in test [20], -1.01. The molecule also returned a z-score in test [2] of -0.456. Besides, the composite Z-score in test [12] is 0.323 (inactive).

Take `C=C(/C(=C/C[C@@H](OC(=O)c1ccncc1)c1ccccc1OCCO)c1cc(C(=O)OC)ccc1OC)C(C)C`: the composite z-score in [1] is 1.36; in [3] it was 0.788; in test [4], 0.455; in test [5] it was -0.366; in test [6] it was -0.012; in test [7] it was 0.3. Moreover, the composite z-score in test [8] was -0.025; in [9], 0.568; in test [10] it was 0.255; in test [11], 0.359; in test [13], 0.138; in [14], -0.0895. In addition, the composite z-score in [15] came out at 0.676; in [16], 1.75; in test [17], 0.457; in [18], 1.25; in test [19], 0.0435; in test [20], 0.474. In addition, in test [2], the z-score is -2. In addition, the composite Z-score in test [12] is -0.0951 (inactive).
